From PubChem BioAssay (EPA / NIEHS)
Several values for one entry are separate records, joined by “and”; a condition that tells them apart may be missing. Equal values may be shown once. Where a structure was tested more than once in an assay, its records may differ in their call. Activity calls are given as the source filed them. How the source made its calls: active means hit-call score of the fitted dose curve at least 0.9, where 1 is the maximum; inactive means score below 0.9.

Read-out: Vascular cell adhesion molecule 1 (VCAM1), VCAM1 (gene 7412)
Test: BSK_hDFCGF_VCAM1: BioMAP Diversity Plus: hDFCGF Assay for Vascular cell adhesion molecule 1 (VCAM1) Biomarker Activity (AID 2283065)
Conditions: primary human foreskin fibroblasts; actives raise or lower the signal
Protocol: BSK_hDFCGF is a cell-based, multiplexed-readout assay that uses foreskin fibroblast, a human skin primary cell, with measurements taken at 24 hours after chemical dosing in a 96-well plate.BSK_hDFCGF_VCAM1 is an assay component measured in the BSK_hDFCGF assay. It measures VCAM-1 antibody related to regulation of gene expression using ELISA technology.Data from the assay component BSK_hDFCGF_VCAM1 was analyzed into 1 assay endpoint. This assay endpoint, BSK_hDFCGF_VCAM1, was analyzed with bidirectional fitting relative to DMSO as the negative control and baseline of activity. Using a type of binding reporter, gain or loss-of-signal activity can be used to understand changes in the signaling as they relate to the gene VCAM1. Furthermore, this assay endpoint can be referred to as a primary readout, because this assay has produced multiple assay endpoints where this one serves a signaling function. To generalize the intended target to other relatable targets, this assay endpoint is annotated to the cell adhesion molecules intended target family, where the subfamily is Immunoglobulin CAM.
The levels of cell surface (or secreted, indicated by the prefix "s") biomarker endpoints were measured by ELISA. Overt cytotoxicity to cells in confluent adherent cultures (all systems other than the BT system) was assessed by measuring total protein levels using sulforhodamine B (SRB) staining in parallel cultures at the time of biomarker measurements, indicated as SRB endpoints. For proliferation assays for adherent cell types, individual cell types are cultured at sub-confluence and relative cell numbers quantified by SRB staining at time points optimized for each system (48 h: 3C and CASM3C systems; 72 h: BT and HDF3CGF systems; 96 h: SAg system). SRB was performed by staining cells with 0.1% SRB after fixation with 10% TCA and reading wells at 560 nm.Viability and proliferation of PBMC (T cells) was quantified by Alamar Blue reduction for the SAg and BT systems. For PBMC viability (referred to as PBMC Cytotoxicity within the assay endpoint names), cells were plated (75,000/well in a 96-well plate) and then chemical samples added for 1 h before addition of activators, SEB and TSST-1 (20 ng/mL final concentration each). Cells were incubated for 90 h. Then, Alamar Blue (20 uL/well) (Invitrogen, Cat DAL1100) was added for 6 h, and the plates were read with a fluorescence microplate reader at 546/580 nm (excitation/emission). For PBMC proliferation, cells were plated and activated as above but incubated for only 16 h prior to addition of Alamar Blue. Plates were read after 6 h.

**Q.** With `COP(N)(=S)OC` as the molecule, how does the outcome read?
**A.** The outcome was “inactive”.

**Q.** How did the outcome turn out when `O=P(Oc1ccccc1)(Oc1ccccc1)Oc1ccccc1` was run?
**A.** The outcome was “inactive”.

**Q.** How did the outcome turn out when `OCC(F)(F)OC(F)(F)C(F)(F)OC(F)(F)C(F)(F)OC(F)(F)F` was run?
**A.** The outcome was “inactive”.

**Q.** And the AC50?
**A.** The AC50 was 19.3 µM (active).

**Q.** For `Cc1ccc(N)cc1N`, which outcome is on record?
**A.** The outcome was “inactive”.

**Q.** How did the outcome turn out when `NC(=O)C(F)(F)C(F)(F)F` was run?
**A.** The outcome was “inactive”.

**Q.** For `CCOc1ccc(C(C)(C)COCc2cccc(Oc3ccccc3)c2)cc1`, which outcome is on record?
**A.** Its outcome is “inactive”.

**Q.** Which outcome does the source give for `CCOC(=O)c1ccccc1C(=O)OCC` here?
**A.** Its outcome is “inactive”.

**Q.** With `CCCN(CCC)c1c([N+](=O)[O-])cc(C(C)C)cc1[N+](=O)[O-]` as the molecule, how does the AC50 read?
**A.** The AC50 was 14.3 µM (active).

**Q.** For `ClC(Cl)c1ccccc1`, which outcome is on record?
**A.** The outcome was “inactive”.

**Q.** With `CCOP(=S)(OCC)SCS(=O)(=O)CC` as the molecule, how does the outcome read?
**A.** Its outcome is “inactive”.

**Q.** For `CC(Cc1ccc(OCC(=O)O)cc1)NCC(O)c1csc(C(F)(F)F)n1` (stereo not given), which outcome is on record?
**A.** The outcome was “inactive”.

**Q.** Which outcome does the source give for `OCC1CO1` (stereo not given) here?
**A.** Its outcome is “inactive”.

**Q.** For `CC(O)C(F)(F)C(F)(F)F` (stereo not given), which outcome is on record?
**A.** The outcome was “inactive”.

**Q.** With `Cc1cccc(N)c1` as the molecule, how does the outcome read?
**A.** Its outcome is “inactive”.

**Q.** `N#Cc1cc([N+](=O)[O-])ccc1N` was tested. Which outcome did it give?
**A.** The outcome was “inactive”.

**Q.** For `CC(Cl)(Cl)C(=O)O`, which outcome is on record?
**A.** The outcome was “inactive”.

**Q.** `c1nc[nH]n1` was tested. Which outcome did it give?
**A.** The outcome was “inactive”.

**Q.** With `O=P1(N(CCCl)CCCl)NCCCO1` (stereo not given) as the molecule, how does the outcome read?
**A.** The outcome was “inactive”.

**Q.** With `CCOP(=S)(Oc1ccc([N+](=O)[O-])cc1)c1ccccc1` (stereo not given) as the molecule, how does the AC50 read?
**A.** Its AC50 is 7.62 µM (active).

**Q.** Which outcome does the source give for `CCCCN(CCCC)N=O` here?
**A.** The outcome was “inactive”.

**Q.** How did the AC50 turn out when `ClC1=C(Cl)C2(Cl)C3C(Cl)C(Cl)CC3C1(Cl)C2(Cl)Cl` (stereo not given) was run?
**A.** The AC50 was 5.47 µM (active).

**Q.** How did the AC50 turn out when `CCCCC(CC)COP(=O)(Oc1ccccc1)Oc1ccccc1` (stereo not given) was run?
**A.** Its AC50 is 1.69 µM (active).

**Q.** Which outcome does the source give for `CCCCc1ccccc1` here?
**A.** Its outcome is “inactive”.

**Q.** For `ClC(Cl)=C(c1ccc(Cl)cc1)c1ccccc1Cl`, which AC50 is on record?
**A.** The AC50 was 2.68 µM (active).

**Q.** `CC(C)(C)c1ccc(O)cc1` was tested. Which outcome did it give?
**A.** The outcome was “inactive”.

**Q.** Which AC50 does the source give for `C=CC(=O)OCC(CC)(COC(=O)C=C)COC(=O)C=C` here?
**A.** Its AC50 is 1.07 µM (active).

**Q.** Which outcome does the source give for `O=C(O)C(F)(OC(F)(F)C(F)(F)C(F)(F)F)C(F)(F)F` (stereo not given) here?
**A.** The outcome was “inactive”.

**Q.** `CCNc1nc(Cl)nc(NC(C)(C)C)n1` was tested. Which outcome did it give?
**A.** The outcome was “inactive”.

**Q.** Which outcome does the source give for `O=C(O)C(F)(F)C(F)(F)C(=O)O` here?
**A.** Its outcome is “inactive”.

**Q.** How did the outcome turn out when `Nc1cc2c3c(c1)C(c1ccccc1)=N[C@@H](NC(=O)c1cccnc1)C(=O)N3CC2` was run?
**A.** The outcome was “inactive”.

**Q.** For `c1cc2c3c(cccc3c1)CC2`, which outcome is on record?
**A.** The outcome was “inactive”.

**Q.** For `CCCCOCCOP(=O)(OCCOCCCC)OCCOCCCC`, which outcome is on record?
**A.** Its outcome is “inactive”.

**Q.** For `c1ccc2c(c1)sc1ccccc12`, which outcome is on record?
**A.** Its outcome is “inactive”.

**Q.** `CN(C)C(=O)Cl` was tested. Which outcome did it give?
**A.** Its outcome is “inactive”.

**Q.** With `Nc1ccc2ccccc2c1` as the molecule, how does the outcome read?
**A.** The outcome was “inactive”.

**Q.** For `CCCCN(CCCC)SN(C)C(=O)Oc1cccc2c1OC(C)(C)C2`, which AC50 is on record?
**A.** The AC50 was 5.54 µM (active).

**Q.** For `Nc1ccc(Cl)cc1`, which outcome is on record?
**A.** The outcome was “inactive”.

**Q.** With `O=S(=O)(F)C(F)(F)C(F)(F)C(F)(F)C(F)(F)C(F)(F)C(F)(F)C(F)(F)C(F)(F)F` as the molecule, how does the outcome read?
**A.** The outcome was “inactive”.

**Q.** `C=CC(=O)OCC(F)(F)C(F)F` was tested. Which AC50 did it give?
**A.** The AC50 was 20 µM (active) and 11.1 µM (active).
